Results reported in the supplement of paper PMC8877412.
Where a name gives a salt, the structure may show the parent alone. ± gives the uncertainty stated by the source.

The compounds below were run on NCC-PMP1-C1 (assay: cell viability relative to DMSO control; higher = less growth inhibition). Settings: 10 µM; 72 h.
Experimental: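 NCC-PMP1-C1 pseudomyxoma peritonei cells were seeded in 384-well plates coated with Matrigel and MEF (1e4 cells). Viability was read after 72 h by CCK-8 and expressed as % of the DMSO control, mean ± SD of duplicates.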

Row | Structure (SMILES) | cell viability [%]
1 | Cn1c(CCCC(=O)O)nc2cc(N(CCCl)CCCl)ccc21 [Bendamustine HCl] | 127 ± 6
2 | CC[C@@]1(O)C(=O)OCc2c1cc1n(c2=O)Cc2cc3ccccc3nc2-1 [Camptothecin] | 82.2 ± 14
3 | O=P1(N(CCCl)CCCl)NCCCO1 (centres undefined) [Cyclophosphamide Monohydrate] | 107 ± 9.1
4 | NCCCNCCSP(=O)(O)O [Amifostine] | 95.3 ± 16
5 | O=C(O)CCCc1ccc(N(CCCl)CCCl)cc1 [Chloroambucil] | 87 ± 20
6 | CC(=O)OC12COC1CC(O)C1(C)C(=O)C(O)C3=C(C)C(O)CC(O)(C(OC(=O)c4ccccc4)C21)C3(C)C (centres undefined) [10-Deacetylbaccatin-III] | 94.7 ± 12
7 | N.N.[Cl][Pt][Cl] [Cisplatin] | 102 ± 3.3
8 | O=C1C2CCN(CC2)C1(CO)CO | 78.8 ± 3.1
9 | O=P1(NCCCl)OCCCN1CCCl (centres undefined) [Ifosfamide] | 106.5 ± 0.13
10 | C=CCN1CC[C@]23c4c5ccc(O)c4O[C@H]2C(=O)CC[C@@]3(O)[C@H]1C5 [Naloxone HCl] | 1.93 ± 1.3
11 | Cc1c(N)nc(C(CC(N)=O)NCC(N)C(N)=O)nc1C(=O)NC(C(=O)NC(C)C(O)C(C)C(=O)NC(C(=O)NCCc1nc(-c2nc(C(=O)NCCC[S+](C)C)cs2)cs1)C(C)O)C(O[C@@H]1O[C@@H](CO)[C@@H](O)[C@H](O)[C@@H]1O[C@H]1O[C@H](CO)[C@@H](O)[C@H](OC(N)=O)[C@@H]1O)c1cnc[nH]1 (some centres undefined) [Bleomycin Sulfate] | 80.5 ± 1.4
12 | C=C1C[C@@H]2[C@H](CC[C@]3(C)C(=O)CC[C@@H]23)[C@@]2(C)C=CC(=O)C=C12 [Exemestane] | 138 ± 5.7
13 | C/C=C(\C)C(=O)N[C@@H](c1ccccc1)[C@@H](O)C(=O)O[C@H]1C[C@@]2(O)[C@@H](OC(=O)c3ccccc3)[C@@H]3[C@]4(OC(C)=O)CO[C@@H]4C[C@H](O)[C@@]3(C)C(=O)[C@H](OC(C)=O)C(=C1C)C2(C)C [Cephalomannine] | 74.9 ± 6.8
14 | COCC1(CO)C(=O)C2CCN1CC2 (centres undefined) | 115 ± 8.3
